We go through 18 compounds from PubChem BioAssay (NCATS).

Usually viability stands for a read-out of living cells in per cent, often relative to untreated cells.

Records with an inconclusive call do not appear. Unmarked numbers belong to inactive results. The source made the active and inactive calls. Calls come from the whole dose curve; as a rule, active = well fitted cell-killing curve with a large enough effect; inconclusive = small, poorly fitted or top-dose-only effect, or effect the other way; inactive = no such curve, though single readings can be large or run the other way.

Experiment [1] in a line: Quantitative High-Throughput drug screen in 47 multiple myeloma cell lines against the NCATS MIPE library collection: MM1S_ATCC cell viability assay (AID 1918980). Note: nearly all actives have a fitted effect of over 45% in size. In short, it runs like this: (§1)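 Myeloma cells (500/well) treated with MIPE 4.0 compounds for 48 h at 37 °C, 5% CO2. Viability read as ATP via CellTiter-Glo luminescence after 5 min at RT; DMSO-only wells = 100%, media-only = 0% viability.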

The nature of experiment [2]: Quantitative High-Throughput drug screen in 47 multiple myeloma cell lines against the NCATS MIPE library collection: LP1_DSMZ cell viability assay (AID 1918982). Note: nearly all actives have a fitted effect of over 35% in size. In outline: as §1
The nature of experiment [3]: Quantitative High-Throughput drug screen in 47 multiple myeloma cell lines against the NCATS MIPE library collection: KMS28PE_JCRB cell viability assay (AID 1918983). Note: nearly all actives have a fitted effect of over 35% in size. In outline:
as §1

The nature of experiment [4]: Quantitative High-Throughput drug screen in 47 multiple myeloma cell lines against the NCATS MIPE library collection: L363_DSMZ cell viability assay (AID 1918984). Note: nearly all actives have a fitted effect of over 40% in size. In outline: as §1
The nature of experiment [5]: Quantitative High-Throughput drug screen in 47 multiple myeloma cell lines against the NCATS MIPE library collection: KMS34_JCRB cell viability assay (AID 1918985). Note: nearly all actives have a fitted effect of over 40% in size. In short, it runs like this:
as §1

The nature of experiment [6]: Quantitative High-Throughput drug screen in 47 multiple myeloma cell lines against the NCATS MIPE library collection: OCIMY5_PLB cell viability assay (AID 1918988). Note: nearly all actives have a fitted effect of over 65% in size. In outline: as §1
The nature of experiment [7]: Quantitative High-Throughput drug screen in 47 multiple myeloma cell lines against the NCATS MIPE library collection: OPM1_PLB cell viability assay (AID 1918989). Note: nearly all actives have a fitted effect of over 40% in size. In outline:
as §1

A short description of experiment [8]: Quantitative High-Throughput drug screen in 47 multiple myeloma cell lines against the NCATS MIPE library collection: SKMM1_PLB cell viability assay (AID 1919863). Note: nearly all actives have a fitted effect of over 35% in size. Conditions: SKMM1 myeloma viability, CellTiter-Glo ATP, 48 h; viability: hits give low values. In outline: as §1
The nature of experiment [9]: Quantitative High-Throughput drug screen in 47 multiple myeloma cell lines against the NCATS MIPE library collection: OCIMY7_PLB cell viability assay (AID 1918987). Note: nearly all actives have a fitted effect of over 65% in size. Conditions: OCI-MY7 myeloma viability, CellTiter-Glo ATP, 48 h; viability (% of DMSO): at 45.8 µM (top of the series). In outline:
as §1

Experiment [10] is described as follows: Quantitative High-Throughput drug screen in 47 multiple myeloma cell lines against the NCATS MIPE library collection: MM1R_ATCC cell viability assay (AID 1918981). Note: nearly all actives have a fitted effect of over 35% in size. In outline:
as §1
Potency is the fitted concentration of half-maximal effect.

On to `COc1ccc2c(c1OC)C(=O)OC2[C@H]1c2c(cc3c(c2OC)OCO3)CCN1C` (stereo not given in full), for which the Potency in experiment [1] is 0.332 µM (active); in experiment [2], 0.132 µM (active); in experiment [3], 0.0526 µM (active); in experiment [4] it was 0.0743 µM (active); in experiment [5], 0.0372 µM (active); in [6] it was 0.0235 µM (active). Besides, the Potency is 0.469 µM (active) in experiment [7] and 0.0235 µM (active) in experiment [8].
`COc1cc2c(cc1OC)[C@@H]1C(=O)c3ccc4c(c3O[C@@H]1CO2)C=CC(C)(C)O4`: the Potency in experiment [1] was 2.96 µM (active); in [2], 0.0296 µM (active); in experiment [3] it was 0.418 µM (active); in [4], 0.0264 µM (active); in [5], 23.5 µM (active); in experiment [9], 0.418 µM (active). Also, the Potency in experiment [6] was 0.148 µM (active); in experiment [7] it was 10.5 µM (active); in [8], 13.2 µM (active).
In the case of `C[C@H]1O[C@H](O[C@H]2[C@H](O)[C@@H](O)[C@@H](O[C@H]3[C@H](O)[C@@H](O)C(O)O[C@H]3CO)O[C@H]2CO)[C@H](O)[C@@H](O)[C@H]1N[C@H]1C=C(CO)[C@@H](O)[C@H](O)[C@@H]1O` (stereo not given in full), the Potency result in experiment [1], in [2], in [3], in experiment [5] and in experiment [7] was “inactive” in each case. Also, the Potency in experiment [4] is 20.9 µM (active). In experiment [8], the viability is 131%.
`CCC[C@H]1C[C@H](C(=O)N[C@@H]([C@@H]2O[C@@H](SC)[C@@H](O)[C@@H](O)[C@@H]2O)[C@H](C)Cl)N(C)C1`: the Potency result in experiment [1], in experiment [2], in [3], in experiment [4], in experiment [5] and in [9] was “inactive” throughout. The Potency entry in [6] and in experiment [7] was “inactive” throughout.
On to `C#C[C@]1(O)CC[C@@H]2[C@@H]3CCc4cc(O)ccc4[C@H]3CC[C@@]21C`, for which the Potency in [1] is 11.8 µM (active); in experiment [10], 20.9 µM (active); in experiment [9], 3.72 µM (active); in experiment [6], 7.43 µM (active); in [7], 23.5 µM (active); in experiment [8] it was 14.8 µM (active).
Turning to `N#Cc1c(C2CCNCC2)cc(-c2c(O)cccc2OCC2CC2)nc1N`, the Potency in experiment [1] was 16.6 µM (active); in experiment [10], 20.9 µM (active); in [3], 26.4 µM (active); in [9], 2.35 µM (active); in [6], 14.8 µM (active); in [7], 20.9 µM (active). Moreover, the Potency in experiment [8] was 18.7 µM (active).
Turning to `NC[C@H]1O[C@H](O[C@H]2[C@@H](O)[C@@H](O[C@H]3O[C@H](CO)[C@@H](O)[C@H](N)[C@@H]3O)[C@H](N)C[C@@H]2N)[C@H](N)C[C@H]1O`, the Potency entry in [1], in [2], in [3], in [4], in experiment [5] and in experiment [6] was “inactive” each time.
Regarding `C[C@]12CC[C@@H]3c4ccc(O)cc4CC[C@H]3[C@H]1CC[C@H]2O`, the Potency is 8.33 µM (active) in [1]; 14.8 µM (active) in [10]; 5.9 µM (active) in experiment [9]; 9.35 µM (active) in experiment [6]; 16.6 µM (active) in [7].
`c1ccc(CNc2nc(NCc3ccccc3)c3ccccc3n2)cc1`: the Potency in experiment [1] is 8.33 µM (active); in [2], 23.5 µM (active); in experiment [3], 23.5 µM (active); in experiment [4], 5.26 µM (active); in experiment [5], 20.9 µM (active); in experiment [9], 4.69 µM (active). In experiment [8], the Potency is 29.6 µM (active).
In the case of `C[C@H](CCC(=O)O)[C@H]1CC[C@H]2[C@@H]3[C@H](O)C[C@@H]4C[C@H](O)CC[C@]4(C)[C@@H]3CC[C@]12C`, the Potency entry in experiment [1], in experiment [2], in [3], in experiment [4] and in experiment [5] was “inactive” throughout. Further, in [8], the viability is 131%.
As for `CN1C(C(=O)Nc2ccccn2)=C(O)c2sc(Cl)cc2S1(=O)=O`, the Potency in experiment [1] is 5.26 µM (active); in experiment [2] it was 4.69 µM (active); in [3], 4.69 µM (active); in experiment [5], 2.96 µM (active); in experiment [9], 1.32 µM (active); in experiment [6], 2.96 µM (active). For the same compound, the Potency in experiment [7] is 4.18 µM (active).
`Cn1cc(C=CC(=O)c2cccc(F)c2)cc1C=CC(=O)NO`: the Potency was 14.8 µM (active) in experiment [1]; 16.6 µM (active) in experiment [10]; 11.8 µM (active) in experiment [4]; 16.6 µM (active) in experiment [5]; 11.8 µM (active) in experiment [9]; 14.8 µM (active) in experiment [6]. For the same compound, the Potency in experiment [7] is 23.5 µM (active).
Regarding `OC[C@H]1OC(O)C[C@@H](O)[C@H]1O` (stereo not given in full), the Potency entry in experiment [1], in experiment [2], in [3], in experiment [4] and in [5] was “inactive” throughout. Also, the viability in experiment [8] was 120%.
On to `CC(C(C)N1CC(=O)NC(=O)C1)N1CC(=O)NC(=O)C1` (stereo not given), for which the Potency entry in experiment [1] and in [3] was “inactive” in each case. In addition, the Potency in experiment [6] was 0.469 µM (active). In addition, the viability in [8] is 134%.
Take `COc1cc(C(C)C)c(Oc2cnc(NC(CO)CO)nc2N)cc1I`: the Potency was 1.05 µM (active) in [1], 1.48 µM (active) in experiment [6] and 1.66 µM (active) in [7]. In addition, the Potency entry in experiment [2] is “inactive”. Further, the viability in experiment [8] is 122%.
Regarding `OCC(O)C(O)C(O)CO` (stereo not given), the Potency entry in experiment [1], in [2], in experiment [4], in experiment [5], in [9] and in experiment [7] was “inactive” in each case.
Take `C#Cc1cccc(Nc2ncnc3cc(OCCOC)c(OCCO)cc23)c1`: the Potency in experiment [1] is 3.72 µM (active); in [3], 18.7 µM (active); in experiment [4], 0.372 µM (active); in [9], 1.87 µM (active); in experiment [6], 3.32 µM (active); in experiment [7], 13.2 µM (active).
In the case of `O=c1[nH]c(=O)n([C@H]2C[C@@H](O)[C@@H](CO)O2)cc1F`, the Potency in experiment [1] was 11.8 µM (active); in [2], 10.5 µM (active); in [9], 0.59 µM (active); in experiment [6] it was 26.4 µM (active); in experiment [7], 0.0296 µM (active).
